Measured values as given in the supplement of paper PMC8253809.
Where “and” joins values, the source holds several entries; their conditions need not be identical. Equal entries are not always repeated.

Key:
Experiment in all cases: growth inhibition (% activity, log2 RLU normalised to DMSO / staurosporine); higher = more growth inhibition
Conditions in all cases: 33 µM
[1] = system: DIPGX29 (H3.3 K27M diffuse intrinsic pontine glioma line)
How it was run: (§1)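 For each approved drug, the growth-inhibition value is the replicate median of per-plate normalised CellTiter-Glo data. Luminescence was log2-transformed and expressed as % activity between solvent and positive control wells. Drugs were applied in triplicate at a single final concentration of about 33 μM for 7 days at 37 °C, 5% CO2 to pHGG cell lines and H9-derived neural stem cells.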

[2] = system: DIPGX37 (H3.3 K27M diffuse intrinsic pontine glioma line)
How it was run: as §1

[3] = system: DIPGX7 (H3.3 K27M diffuse intrinsic pontine glioma line)
How it was run: as §1

[4] = system: DIPGX9 (diffuse intrinsic pontine glioma line)
How it was run: as §1

[5] = system: HGGX39 (paediatric high-grade glioma line)
How it was run: as §1

[6] = system: HGGX6 (H3.3 G34R paediatric high-grade glioma line)
How it was run: as §1

[7] = system: HNSC
How it was run: as §1

[8] = system: SUDIPGIV (diffuse intrinsic pontine glioma line)
How it was run: as §1

[9] = system: SUDIPGVI (diffuse intrinsic pontine glioma line)
How it was run: as §1

[10] = system: SUDIPGXIII (diffuse intrinsic pontine glioma line)
How it was run: as §1

| Compound | growth inhibition [1] | growth inhibition [2] | growth inhibition [3] | growth inhibition [4] | growth inhibition [5] | growth inhibition [6] | growth inhibition [7] | growth inhibition [8] | growth inhibition [9] | growth inhibition [10] |
| --- | --- | --- | --- | --- | --- | --- | --- | --- | --- | --- |
| CN(CCOc1ccc(CC2SC(=O)NC2=O)cc1)c1ccccn1 (stereo not given) | 0.694% and -0.307% and -1.83% | 3.97% and -0.209% and -2.53% | 1.8% and -0.988% and -1.81% | 2.03% and 1.11% and 0.786% | 1.62% and 0.821% and 0.11% | 1.66% and 0.11% and -0.818% | -0.719% and -0.633% and -2.63% | 4.42% and -0.944% and -1.21% | 1.7% and -0.11% and -0.397% | -15.6% and -1.12% |
| Clc1cccc(Cl)c1NC1=NCCN1 | 1.49% | -3.42% | 1.12% | 0.614% | 1.32% | 0.951% | 2.98% | 0.943% | -1.83% | -1.09% |
| C#CCC(Cc1cnc2nc(N)nc(N)c2n1)c1ccc(C(=O)N[C@@H](CCC(=O)O)C(=O)O)cc1 (stereo not given in full) | 10.7% | 6.3% | 25% | 9.98% | 22.8% | 24% | 56.1% | 16.5% | 17.6% | 13% |
| CC(C)(O)c1ccccc1CC[C@@H](SCC1(CC(=O)O)CC1)c1cccc(/C=C/c2ccc3ccc(Cl)cc3n2)c1 | -0.862% | 0.461% | -2.4% | -1.33% | -0.172% | -2.63% | -3.15% | -1.21% | -0.324% | -15.7% |
| CO[C@H]1/C=C/O[C@@]2(C)Oc3c(C)c(O)c4c(O)c(c(/C=N/N5CCN(C6CCCC6)CC5)c(O)c4c3C2=O)NC(=O)/C(C)=C\C=C\[C@H](C)[C@H](O)[C@@H](C)[C@@H](O)[C@@H](C)[C@H](OC(C)=O)[C@@H]1C | 1.87% | 1.82% | 1.73% | 2.34% | 2.99% | 2.94% | 0.219% | -0.888% | 1.12% | 0.627% |
| CCOC(=O)[C@H](CCc1ccccc1)N[C@@H](C)C(=O)N1CCC[C@H]1C(=O)O | 1.73% | -8.18% | 0.205% | 0.307% | 0.569% | -0.623% | 1.11% | -1.94% | -1.02% | -3.41% |
| CC(/C=C1\SC(=S)N(CC(=O)O)C1=O)=C\c1ccccc1 | -1.36% | -1.28% | -1.21% | 0.579% | -0.83% | -0.392% | -2.25% | -1.67% | -1.06% | 1.76% |
| CC[C@H]1OC(=O)[C@H](C)[C@@H](O[C@H]2C[C@@](C)(OC)[C@@H](O)[C@H](C)O2)[C@H](C)[C@@H](O[C@@H]2O[C@H](C)C[C@H](N(C)C)[C@H]2O)[C@](C)(O)C[C@@H](C)CN(C)[C@H](C)[C@@H](O)[C@]1(C)O | 2.6% and 0.58% | 0.972% and 0.639% | 2.78% and -0.0129% | 0.764% and 1.25% | 1.94% and 0.554% | 0.417% and 2.15% | -0.827% and -1.61% | -0.232% and -0.687% | -6.26% and 1.06% | 1.93% and -0.434% |
| CC(=O)OCC(=O)[C@H]1CC[C@H]2[C@@H]3CCC4=CC(=O)CC[C@]4(C)[C@H]3CC[C@]12C | -1.69% | -0.592% | -0.0117% | -0.0895% | 1.53% | -0.537% | -2.47% | -2% | -0.651% | 5.18% |
| COc1ccc(CNc2nc(N3CCC[C@H]3CO)ncc2C(=O)NCc2ncccn2)cc1Cl | -1.4% | -6.17% | -0.329% | -0.502% | -0.964% | -0.0101% | -2.71% | -1.36% | -2.1% | -0.559% |
| Clc1ccc(COC(Cn2ccnc2)c2ccc(Cl)cc2Cl)cc1 (stereo not given) | 1.53% | 4.62% | 0.954% | 4% | 9.31% | 8.25% | 7.53% | 11.7% | 1.21% | 7.66% |
| O=C(O)c1ccc(-n2nc(-c3ccccc3O)nc2-c2ccccc2O)cc1 | -3.59% | -2.58% | 0.0493% | -2.68% | -2% | -3.44% | 1.36% | -5.33% | -6.58% | 0.207% |
| CNNCc1ccc(C(=O)NC(C)C)cc1 | 2.14% | -0.517% | 2.87% | 1.95% | 3.29% | 0.0869% | 6.38% | -0.464% | 2.55% | -0.216% |
| CCOC(=O)c1ncn2c1CN(C)C(=O)c1cc(F)ccc1-2 | 1.51% | 1.71% | 0.351% | 4.52% | 2.75% | 0.552% | 0.0947% | -1.75% | 2.57% | 2.26% |
| O=c1[nH]c(=O)n(C2CCCO2)cc1F (stereo not given) | -0.615% | 0.56% | -0.536% | -0.0713% | 1.51% | -0.669% | -0.796% | -1.49% | -0.356% | -6.49% |
| CC(=O)N1CCN(c2ccc(OCC3COC(Cn4ccnc4)(c4ccc(Cl)cc4Cl)O3)cc2)CC1 (stereo not given) | 5.63% | 1.48% | 11.2% | 4.81% | 13.3% | 9.98% | 7.8% | 13.7% | 7% | 12% |
| CCOC(=O)C1=C(C)NC(C)=C(C(=O)OC)C1c1cccc([N+](=O)[O-])c1 (stereo not given) | -2.41% | 0.972% | 1.75% | -2.12% | 0.389% | -2.9% | 37.3% | -0.292% | -8.45% | 2.39% |
| CC1(C)[C@H](C(=O)O)N2C(=O)C[C@H]2S1(=O)=O | 2.32% and -0.376% | -0.186% and 1.2% | 3.29% and 0.579% | 2.15% and 2.67% | 4.9% and 2.16% | 1.21% and -0.215% | 11.1% and 0.73% | 1.62% and -0.448% | 2.58% and 1.67% | 0.364% and -0.373% |

| Compound | growth inhibition [1] | growth inhibition [2] | growth inhibition [3] | growth inhibition [4] | growth inhibition [5] | growth inhibition [6] | growth inhibition [7] | growth inhibition [8] | growth inhibition [9] | growth inhibition [10] |
| --- | --- | --- | --- | --- | --- | --- | --- | --- | --- | --- |
| O=C(O)C1=CO[C@@H](O[C@@H]2O[C@H](CO)[C@@H](O)[C@H](O)[C@H]2O)[C@@H]2C(CO)=CC[C@H]12 | -3.84% | -2.61% | -0.0942% | -1.59% | -2.13% | -4.13% | 9.11% | -1.22% | -7.67% | -1.52% |
| Cc1cccc(C)c1NC(=O)C1CCCCN1C (stereo not given) | 0.788% | 0.607% | -0.12% | 0.0719% | 1.51% | 1.22% | -1.45% | -0.501% | 1.09% | 1.48% |
| CC(C)c1nc(N(C)S(C)(=O)=O)nc(-c2ccc(F)cc2)c1C=CC(O)CC(O)CC(=O)O (stereo not given) | 7.07% | -1.35% | 16.7% | 4.14% | 24.4% | 15.9% | 73.3% | 21.5% | -6.26% | 17% |
| O=C(CCCN1CCN(c2ccccn2)CC1)c1ccc(F)cc1 | 1.87% | 0.83% | 5.21% | 1.29% | 4.4% | 3.31% | 1.17% | 0.0159% | -3.95% | 2.26% |
| COc1ccc2cccc(CCNC(C)=O)c2c1 | -3.08% | -0.948% | -1.76% | -2.3% | -1.63% | -4.45% | -2.84% | -2.11% | -2.45% | -0.361% |
| c1ccc(CN(CC2=NCCN2)c2ccccc2)cc1 | 1.93% | 1.36% | 0.575% | 3.38% | 1.53% | 0.0328% | 0.623% | -2.17% | 3.06% | 0.969% |
| COC(=O)[C@H](Cc1ccccc1)NC(=O)[C@@H](N)CC(=O)O | -2.32% | -1.81% | -2.17% | -2.28% | -1.24% | 0.801% | -5.7% | -2.58% | -1.43% | -6.7% |
| COc1ccc2cc1Oc1ccc(cc1)C[C@H]1c3c(cc4c(c3Oc3cc5c(cc3OC)CCN(C)[C@@H]5C2)OCO4)CCN1C | 1.78% | 2.93% | 1.55% | 1.36% | 3.95% | 0.797% | 3.27% | -0.21% | 3.68% | 1.63% |
| NC(=O)C(c1ccccc1)(c1ccccc1)[C@@H]1CCN(CCc2ccc3c(c2)CCO3)C1 | 2.96% | 2.86% | 0.954% | 1.04% | 4.33% | 2.82% | 1.33% | 0.535% | 2.52% | 0.646% |
| CN(C)CCCC1(c2ccc(F)cc2)OCc2cc(C#N)ccc21 (stereo not given) | 1.68% | 3.31% | 3.03% | 1.7% | 2.63% | 3.21% | -0.115% | 1.18% | 1.71% | 0.506% |
| O=C1O[C@H]([C@@H](O)CO)C(O)=C1O | -0.099% | 2.39% | 0.0255% | -1.21% | 1.99% | -2.25% | 2.06% | 0.144% | -0.209% | -0.259% |
| CN(C)CCCN1c2ccccc2Sc2ccc(Cl)cc21 | -1.92% | -1.4% | 0.129% | -1.08% | 0.279% | -2.17% | 24.1% | -0.706% | -5.1% | 2.77% |
| Cc1nc2n(c(=O)c1CCN1CCC(c3noc4cc(F)ccc34)CC1)CCCC2 | 2.78% | 1.21% | 3.37% | 1.08% | 3.29% | 1.84% | 0.606% | 0.111% | -0.157% | 1.25% |
| CCOC(=O)[C@H](CCc1ccccc1)N[C@@H](C)C(=O)N1Cc2ccccc2C[C@H]1C(=O)O | 1.41% | 1.99% | 3.28% | 3.18% | 5.5% | 3.4% | 5.54% | 3.99% | 0.712% | 0.247% |
| CC(C(=O)O)c1cccc(C(=O)c2ccccc2)c1 (stereo not given) | -0.509% | -1.31% | -0.656% | -0.0225% | 1.05% | 0.639% | 0.455% | -5.26% | 1.35% | -0.582% |
| O=C(NC(Cc1cc(=O)[nH]c2ccccc12)C(=O)O)c1ccc(Cl)cc1 (stereo not given) | 0.575% | 0.0807% | -1.26% | 0.987% | 0.192% | 0.202% | -1.11% | -0.753% | 0.645% | 0.24% |
| C[C@H](N)[C@H](O)c1cccc(O)c1 | 2.35% | 0.0235% | 1.7% | 1.54% | 5.08% | 0.73% | 3.77% | 1.73% | 4.42% | 1.04% |
| CC1=CC(=O)c2ccccc2C1=O | 2.41% | 0.293% | 3.47% | 2.26% | 1.01% | 2.5% | 42.7% | 1.4% | 4.19% | -2.13% |
